Coupling enz – qHTS Assay for Inhibitors of Fructose-1,6-bisphosphate Aldolase from Giardia Lamblia: Coupling assay counterscreen; activity change, negative = inhibition, % at 58.2 µM, hits read low; 290,000 compounds, 0.67% hits; coupling enzyme system counterscreen, AmpLite Red fluorescence; AID 2472, 2010; in the data active = activity change below about -30%
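Counterscreen lacking aldolase: glyceraldehyde-3-phosphate coupling-enzyme reagent preincubated 10 min at RT with compound (at 57.5 uM final), then substrate/coupling system with AmpLite Red added; fluorescence read at 525/598 nm after 20 min RT.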
KDM4E inh – qHTS Assay for Inhibitors of Human Jumonji Domain Containing 2E (JMJD2E); 230,000 compounds, 1.6% hits; JMJD2E catalytic domain, FDH-coupled NADH fluorescence (FDH is formaldehyde dehydrogenase); AID 2147, 2009; Potency, µM (highest dose often 57.1 µM), hits mostly inhibitors; Lysine-specific demethylase 4E (Homo sapiens), B2RXH2; active = well fitted inhibition curve with a large enough effect, not every such curve was filed as active; inconclusive = small, poorly fitted or top-dose-only effect, or another doubt; inactive = no such curve, though single readings can be large or run the other way; note: nearly all actives have a fitted effect of over 50% in size
Target sequence (B2RXH2 1-337 limits assumed): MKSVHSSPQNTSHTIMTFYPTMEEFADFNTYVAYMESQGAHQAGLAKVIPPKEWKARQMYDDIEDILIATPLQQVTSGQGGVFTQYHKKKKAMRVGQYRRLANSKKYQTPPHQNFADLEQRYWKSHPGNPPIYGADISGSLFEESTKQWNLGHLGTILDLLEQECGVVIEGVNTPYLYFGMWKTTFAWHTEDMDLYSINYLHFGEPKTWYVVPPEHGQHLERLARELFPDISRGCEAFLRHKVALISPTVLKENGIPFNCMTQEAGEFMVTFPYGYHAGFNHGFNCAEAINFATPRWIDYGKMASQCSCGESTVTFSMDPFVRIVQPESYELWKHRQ
Tau fluor counter – Counterscreen qHTS for Inhibitors of Tau Fibril Formation, Fluorescence Polarization; Potency, µM (highest dose often 57.7 µM); tau K18 P301L Alexa594 fluorescence, heparin fibrillization; 280,000 compounds, 0.93% hits; note: nearly all actives have a fitted effect of over 55% in size
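Human K18 P301L tau (15 uM unlabeled plus 0.24 uM Alexa 594-labeled, final) in 100 mM sodium acetate pH 7 was mixed with compound and 20 uM heparin and incubated 6 hr at 37 C.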
Sfp PPTase inh – qHTS Assay for Inhibitors of Bacillus subtilis Sfp phosphopantetheinyl transferase (PPTase); 310,000 compounds, 3.5% hits; 4'-phosphopantetheinyl transferase ffp (Bacillus subtilis), Q9F4F7; AID 1490, 2009; Biochemical Sfp PPTase activity, qHTS; Potency, µM, actives largely listed as inhibitors;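 note: the enzyme is Sfp with the accession as filed and its product quenches rhodamine fluorescence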
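Fluorescence-quenching assay: 15 nM Sfp-PPTase preincubated 15 min at room temperature with compound, then 5 uM rhodamine-CoA and 12.5 uM BHQ-2-labelled YbbR peptide added. Fluorescence (ex 525/em 598 nm) read at start and after 30 min; difference gives rate.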
Tau fibril FP – qHTS for Inhibitors of Tau Fibril Formation, Fluorescence Polarization; Microtubule-associated protein tau (Homo sapiens), P10636; K18 P301L tau heparin fibrillization, Alexa594 FP, 6 h; Potency, µM (titrated, usually from 57.7 µM), hits mostly inhibitors; 280,000 compounds, 0.39% hits; AID 1468, 2008; note: nearly all actives have a fitted effect of over 55% in size
Target sequence (P10636 561-689 P618L limits assumed): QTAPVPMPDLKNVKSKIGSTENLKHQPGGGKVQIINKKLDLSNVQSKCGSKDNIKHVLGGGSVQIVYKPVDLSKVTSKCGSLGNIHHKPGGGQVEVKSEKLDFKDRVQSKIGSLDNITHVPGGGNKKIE
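Quantitative HTS format: compounds meet 15 uM recombinant K18 P301L tau and Alexa 594-tau tracer in 100 mM sodium acetate pH 7; 20 uM heparin triggers fibrillization at 37 C over 6 hr; FP gives the signal.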
Tau fibril ThT – qHTS for Inhibitors of Tau Fibril Formation, Thioflavin T Binding; Microtubule-associated protein tau (Homo sapiens), P10636; recombinant tau K18 P301L, heparin-induced fibrillization, ThT fluorescence; Potency, µM (highest dose often 57.4 µM), most hits filed as inhibitors; 270,000 compounds, 2.1% hits; note: nearly all actives have a fitted effect of over 55% in size
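Using a mix of unlabeled (15 uM) and Alexa 594-labeled (0.24 uM) tau K18 P301L, heparin-triggered fibrillization over 6 hr at 37 C was scored by ThT fluorescence.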
Hits are given with their value; i = inactive; ? = inconclusive; nt = no result shown; ! = a repeat was not active; [ ] = dose if it differs, or a comment. The list is not random: actives were taken first. Their share in the collection is about 5.3%. Unless noted, calls come from the whole dose curve; as a rule, active = well fitted curve in the direction sought with a large enough effect; inconclusive = small, poorly fitted or top-dose-only effect, or another doubt; inactive = no such curve, though single readings can be large; an effect the other way counts as inactive or inconclusive.

SMILES	Coupling enz	KDM4E inh	Tau fluor counter	Sfp PPTase inh	Tau fibril FP	Tau fibril ThT
COc1ccc(CCNC(=O)C(=O)c2c[nH]c3ccccc23)cc1	nt	nt	i	i	i	i
CC(=O)Nc1ccc(Nc2nc(C)nc3c2oc2ccccc23)cc1	i	i	i	i	i	?
CCOc1ccc(NC(=O)Cn2c(=O)n(CCCCCC(=O)NCc3ccccc3)c(=O)c3sccc32)cc1	nt	nt	i	nt	i	i
O=c1c2c([N+](=O)[O-])cc([N+](=O)[O-])cc2nc2ccccn12	i	nt	nt	i	nt	nt
CCOC(=O)c1[nH]c2ccccc2c1NC(=S)Nc1cc(C)ccc1C	i	i	?	40µM	i	?
Cc1ccnc(SCC(=O)c2cccc([N+](=O)[O-])c2)n1	i	i	i	50.1µM	i	i
COC(=O)NC(CC(C)=O)c1cccs1 (stereo not given)	i	nt	i[11.6 µM]	i	i[11.6 µM]	i[11.5 µM]
CN(C)/C=C(\C=N\OCc1ccc(Cl)cc1Cl)C(=O)Nc1ccc(Cl)c(Cl)c1	i	i	16µM[quencher]	i	i	?
COc1ccccc1NCc1cccn1-c1nnc(N2CCOCC2)s1	nt	nt	i	nt	i	i
Cc1cccc2cc(C(c3nnnn3Cc3ccc4c(c3)OCO4)N3CCCC3)c(=O)[nH]c12 (stereo not given)	i	?	i	56µM	i	i
CC(C)OCCCn1c(=O)c2ccccc2n2c(-c3ccc(F)c(F)c3)nnc12	nt	nt	i	nt	i	i
Cc1ccc(OCc2nnc(SCC(=O)c3ccccc3)n2Cc2ccco2)cc1	i	i	i	i	i	?
Cc1ccc(/C=C/C(=O)Nc2ccc3nc(N4CCC(C)CC4)cc(C)c3c2)cc1	nt	nt	6.3µM[quencher]	nt	i	2.5µM
CN1CCN(c2nc(-c3ccc(N(C)C)cc3)nc3ccccc23)CC1	i	?	?	50µM	i	?
CCCC(C)C(=O)Nc1nc(C)c(-c2csc(Nc3ccccc3OC)n2)s1 (stereo not given)	i	?	?	?	?	?
CCOC(=O)c1ccc(NC(=O)c2ccccc2C)cc1	i	i	i	i	i	i
COc1ccc(C(=O)CN2CCN(c3ncccn3)CC2)cc1	i	nt	nt	50µM	nt	nt
Oc1ccc(Nc2nc(N3CCCC3)c3ccccc3n2)cc1	i	i	?	i	i	i
Cn1c(=O)c(-c2cc(F)cc(F)c2)nc2cnc(N3CCOCC3)nc21	i	nt	nt	i	nt	nt
O=C(NC1CCCCC1)C(=S)NCCc1ccccc1	i	i	i	28.2µM	i	i
O=C(O)CN(CCN(CC(=O)O)CC(=O)O)CCN(CC(=O)O)CC(=O)O	i	6.3µM!	i	i	i	i
COC(=O)N1CCC2(CC1)CN(c1ccccc1)C2	i	nt	nt	i	nt	nt
Nc1ccc(-c2nc3cc(N)ccc3s2)cc1	i	?	?	i	i	14.1µM
Cc1ccc(C(c2ccccc2)c2c(C)[nH]c3ccccc23)s1 (stereo not given)	nt	nt	i	nt	i	i
Cc1ccccc1CSc1nc2cccnc2n1Cc1ccc(C(=O)NCCc2cccs2)cc1	nt	nt	i	nt	i	i
SMILES	Coupling enz	KDM4E inh	Tau fluor counter	Sfp PPTase inh	Tau fibril FP	Tau fibril ThT
COc1cccc(/C=C2\SC(=S)N(N3CCOCC3)C2=O)c1OC	i	i	i	i	i	?
O=C1CC(Nc2ccc(N3CCOCC3)cc2)C(=O)N1c1ccccc1F (stereo not given)	i	i	i	50.1µM	i	14.1µM
O=C(CCC(=O)Nc1ccc(F)cc1)N/N=C/c1ccccc1O	i	25.1µM	i	i	i	i
COc1cc(/C=C2/SC(=S)N(CC(=O)Nc3cccnc3)C2=O)cc(OC)c1OC	i	i	?	i	?	?
Cc1ccccc1C(=O)Nc1nc(=S)ss1	i	i	i	22µM	?	?
COc1ccc(C(=O)OCC(N)=O)cc1[N+](=O)[O-]	i	i	i	i	i	i
Nc1nc(CSc2nc3ccccc3s2)nc(N2CCOCC2)n1	i	i	i	i	i	i
CCCC(=O)Nc1sc(C(=O)OC)c(C)c1C(N)=O	i	i	?	28.2µM	i	i
Cc1ccc(-c2cc(-c3ccc(F)cc3)c(C#N)c(N)n2)o1	i	i	i	?	i	?
CCOc1ccc(OCC)c(NS(=O)(=O)c2ccc(-c3coc(C)n3)cc2)c1	nt	nt	?	nt	i	i
O=NN(CCCl)C(=O)NC1CCCCC1	nt	nt	nt	i	nt	nt
CCc1cc2c(cc3c(=O)n(CC(=O)NC4CCCCC4)ncn32)s1	nt	nt	i	nt	i	i
Cc1ccc2nc(-c3ccc(N)cc3)sc2c1	i	?	?	i	i	5.62µM
Cc1ccc(/C=C2/SC(=O)NC2=S)o1	i	?	?	22.4µM	10µM	4.47µM
COCCN(CCOC)S(=O)(=O)c1ccc(C(=O)Nc2sc3c(c2C(N)=O)CCCCC3)cc1	i	i	i	50µM	i	i
CCN1/C(=C2\C(=O)N(C)C(=S)N2C)C=Cc2cc(OC)ccc21	i	?	i	50µM	i	i
CCCCC(=O)O[C@]1(C(=O)CO)CCC2C3CCC4=CC(=O)CCC4(C)C3C(O)CC21C (stereo not given in full)	nt	nt	nt	i	nt	nt
COc1ccc(-c2nc(N)nc(C)c2Oc2ccccc2Br)c(O)c1	i	i	18µM[quencher]	i	i	i
COc1ccc(C(=O)N2CCN(Cc3ccccn3)CC2)cc1	i	nt	nt	56.2µM	nt	nt
O=C(O)c1ccc(N=Nc2c(O)[nH]c3ccc(Br)cc23)cc1	i	nt	nt	10µM	nt	nt
CC(C)COP(=O)(c1ccc(N(C)C)cc1)C(O)c1ccncc1 (stereo not given)	i	20µM	i	i	i	i
COc1ccc2nc(SCC(=O)C(C)(C)C)[nH]c2c1	i	i	i	39.8µM	i	i
O=S(=O)(NCc1nc2cccnc2n1Cc1ccccc1)c1ccc2c(c1)CCCC2	nt	nt	i	nt	i	i
COC(=O)[C@H](Cc1ccccc1)NC(=O)O[C@@H]1Cc2cc(OC)ccc2O[C@H]1c1cccc(OC)c1	i	i	i	?	i	i
COc1ccc(-c2cc(C(=O)Nc3c(C(=O)c4ccc(C)c(F)c4)oc4ccccc34)no2)cc1	nt	nt	i	nt	i	i

Assay outcomes: PubChem, National Center for Advancing Translational Sciences (NCATS)
